# Results reported in PubChem BioAssay AID1259422 (The Scripps Research Institute Molecular Screening Center, 2018).
# About 9,300 (1.5%) of roughly 640,000 compounds were called active. No stated cut-off is given here; in the data, active means inhibition above about 32%; inactive means the rest. This excerpt belongs to a sample that is enriched for actives.
# Test: TEAD-YAP interaction inhibition, primary screen, TEAD-YAP interaction inhibitor project, luminescence, HEK-TIYL cells (AID 1259422);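 further: 0% = median of test compound wells and 100% = reference inhibitor wells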
# Conditions: TEAD-Gal4/YAP UAS-luciferase luminescence, at 9.12 µM, active compounds read high
row,SMILES,inhibition
1,COc1ccc(CNC(=O)c2ccccc2N(Cc2ccccc2)S(=O)(=O)c2ccc(C)cc2)cc1,1.46% (inactive)
2,Cc1cccc(NC(=O)CC(C)(C)C)n1,-13.5% (inactive)
3,CC(=O)Nc1ccc(Nc2nc(N3CCC(N4CCOCC4)CC3)nc3c2ncn3-c2ccccc2)cc1,5.05% (inactive)
4,CCCNc1cc(CC)nc2c3c(C)cc(C)nc3nn12,-5.94% (inactive)
5,O=[N+]([O-])c1ccc2oc(-c3cccc(O)c3)nc2c1,73.9% (active)
6,CC(C)CC1=NN2C(=N)/C(=C/c3ccc4c(c3)OCO4)C(=O)N=C2S1,-1.58% (inactive)
7,COc1ccc(/C=C2N=C(/C=C/c3ccc(Cl)cc3Cl)OC\2=O)cc1OC(C)=O,-1.28% (inactive)
8,CCCn1c(=O)[nH]c2c(C(N)=O)nc(-c3cn(C)nc3C)nc21,-23% (inactive)
9,Cc1cnnn1-c1ccc(Nc2nccc(-c3cc(C#N)cc(N4CCOCC4)c3)n2)cc1,1.73% (inactive)
10,O=C(NCCc1ccccc1)c1csc(Nc2ccccc2)n1,-24.6% (inactive)
11,CCOC(=O)CSC1=C(C#N)C(c2sccc2C)CC(=O)N1 (stereo not drawn),56.8% (active)
12,O=c1c(/C=N/Nc2ccc(C(F)(F)F)cn2)c(Cl)nc2ccccn12,52.1% (active)
13,COc1ccc(-c2csc(N3CCC(C)CC3)n2)cc1,-61.1% (inactive)
14,Cc1ccc(-c2nc(CSCC(=O)NC3CCN(Cc4ccccc4)CC3)c(C)o2)cc1,33.9% (active)
15,O=C(/C=C\c1ccccc1)N1CCN(Cc2nnnn2-c2cccc(F)c2)CC1,14.7% (inactive)
16,Cc1ccc(C(=O)Nc2ncc(Cc3ccc(Cl)cc3)s2)o1,-24.8% (inactive)
17,O=C(NCCOc1ccccc1)c1cc(NC2CCN(Cc3ccccc3)CC2)nc2ccccc12,10.3% (inactive)
18,Cc1c(Cl)cccc1N1C(=O)c2ccc(Oc3ccc(Nc4ncnc5ccccc45)cc3)cc2C1=O,2.53% (inactive)
19,c1coc(-c2ccc3cnc(Nc4ccc(-n5cnc(N6CCOCC6)n5)cc4)nc3c2)n1,-7.9% (inactive)
20,O=C(Nc1ccc(N2CCOCC2)cc1)c1csc(Nc2ccc(-n3ccnc3)cc2)n1,17.6% (inactive)
21,CCS(=O)(=O)N1CCN(c2cccc(Cl)c2)CC1,4.72% (inactive)
22,Cc1nc(-c2ccc(NC(=O)c3cccs3)cc2)cs1,48.2% (active)
23,CCC(CO)Nc1ccc2ncc(-c3cccc(F)c3)n2n1 (stereo not drawn),5.85% (inactive)
24,Cc1nn2c(NCc3ccncc3)c3c(nc2c1-c1ccccc1)CCC3,-22.7% (inactive)

row,SMILES,inhibition
1,COc1ccc(-c2nnc(SCC(=O)NC(=O)NCc3ccco3)o2)cc1OC,12.3% (inactive)
2,COc1ccc(NC(=O)CN2CCN(C)CC2)c(OC)c1,-0.51% (inactive)
3,COc1ccccc1C1C2=C(COC2=O)Nc2cc3c(cc21)OCO3 (stereo not drawn),54% (active)
4,Cn1c(/N=C/c2nc(-c3cccc4ccccc34)oc2O)nc2ccccc21,-6.43% (inactive)
5,COc1cc(OC)c(OC)cc1CN1CCN(c2ccccc2F)CC1,2.95% (inactive)
6,COc1ccc(-c2cn3c4ccccc4n(CCN4CCOCC4)c3n2)cc1,-4.68% (inactive)
7,CC(=O)NC1=NN(C(C)=O)C(C)(c2ccc(C)cc2)S1 (stereo not drawn),10.1% (inactive)
8,O=C(NCCc1ccc(O)cc1)c1csc(Nc2ccc(N3CCOCC3)cc2)n1,39.4% (active)
9,Cc1ccc(-c2cncc(-c3cc(NCc4ccco4)nc(C)n3)c2)cc1,-4.33% (inactive)
10,CNC(=O)c1ccccc1Nc1cc(NC(=O)C2(c3ccccc3)CC2)ncc1C(F)(F)F,-1.5% (inactive)
11,Clc1nc(NCCN2CCOCC2)c2ncn(-c3ccccc3)c2n1,-5.11% (inactive)
12,CCOc1cc(/C=C(\C#N)c2nc(-c3cccs3)c(NC(C)=O)s2)ccc1O,41.9% (active)
13,CN1CCN(c2cc(NCCCC(=O)O)c3c4c(onc24)-c2ccccc2C3=O)CC1,11.3% (inactive)
14,O=C(Nc1ccc(Cl)c(Cl)c1)c1ccc(C(=O)Nc2ccc(Cl)c(Cl)c2)cc1,-3.3% (inactive)
15,Cc1csc2nc(-c3ccc(NC(=O)COc4ccccc4)cc3)cn12,78.2% (active)
16,Cc1cnc(Nc2ccc(C(F)(F)F)cc2)nc1Nc1ccccc1,11.3% (inactive)
17,COc1ccc(-c2coc3cc(OCCN4CCOCC4)ccc3c2=O)cc1OC,33% (active)
18,Cc1cc(C)n(CCc2nc3c4ccccc4n(CC(N)=O)c(=O)n3n2)n1,4.04% (inactive)
19,O=c1cc(Nc2ccc(Br)cc2)c2ccccc2o1,0.69% (inactive)
20,CCOC(=O)C1CCN(Cc2cccc([N+](=O)[O-])c2)CC1,-8.78% (inactive)
21,O=C(COc1ccc(CO)cc1)Nc1ccc(Cl)c(Cl)c1,-15.9% (inactive)
22,CCOc1ccc(NS(=O)(=O)c2ccc(Cl)cc2)cc1,3.58% (inactive)
23,CCOC(=O)c1ccc(NC(=O)COc2c(Br)cc(C=O)cc2OC)cc1,-2.35% (inactive)
24,COc1ccc(C2CC(=O)C3=C(C2)Nc2ccccc2NC3c2cc3c(cc2[N+](=O)[O-])OCO3)cc1 (stereo not drawn),-38.4% (inactive)
